Screening results from PubChem.
Pf Dd2 growth: Plasmodium falciparum Dd2 growth inhibition | 120,000 tested, 4.3% active | P. falciparum Dd2 growth, SYBR Green, 72 h | Potency, µM (series often up to 28.9 µM), inactives show top-dose activity, negative = inhibition, most hits filed as inhibitors | AID 1347417; active means well fitted inhibition curve with a large enough effect;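 further: plate controls were DMSO vehicle for no effect and reference drug for full effect; nearly all actives have a fitted effect of over 65% in size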
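Infected erythrocytes (Dd2, 0.3% parasitemia, 2.5% hematocrit final) are added to compound in RPMI-1640/Albumax II medium, grown 72 h at 37C in low oxygen, then lysed with saponin/Triton-X containing SYBR Green and read by fluorescence.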
* = called active by the depositor; i = inactive; ! = not confirmed by another sample; [ ] = remark or other dose. Many of the other results were omitted from the sample, so hits are more common in it than they were. Potency means the concentration at half of the fitted maximal effect.

SMILES | Pf Dd2 growth
O=C(NCCN1CCCC1)c1ccc(-c2ccc(N3CCSCC3)nc2)cc1 | -25.1%
O=C(O)c1cnc(NCc2ccccn2)nc1-c1ccncc1 | i
O=C(Cc1ccccc1F)N1CCC(c2noc(-c3cccnc3)n2)C1 (configuration not stated) | i[5.79 µM]
COc1ccc(-c2nc3n(n2)C(=O)CC(c2ccc(Cl)cc2)S3)cc1 (configuration not stated) | 39.2%
CCOc1ccccc1CN1CCCCCCNC(=O)CC1c1ccccc1 (configuration not stated) | 11.2µM*
O=c1c2cc(-c3ccccc3)nn2ccn1CC(O)c1ccccc1 (configuration not stated) | i
COc1ccccc1OCc1cc(C(=O)NCc2cccc(C)c2)n[nH]1 | -8.5%
O=C(Nc1ccc([C@@H](O)[C@H]2COCC(=O)N2Cc2ccc(F)cc2)cc1)c1ccccc1 | i
Nc1c(C(=O)Nc2ccccc2)sc2nc3c(cc12)CN(Cc1ccccc1)CC3 | -11.5%
Cc1noc(C)c1[S+](=O)([O-])N1CCn2c(nnc2-c2ccncc2)C1 | 72.1%
O=C(NCC1CCOCC1)c1ccco1 | 11.3%
O=C(c1ccc2cc[nH]c2c1)N1CCN(C(=O)c2nnn3c2COC(c2ccc(Cl)cc2)C3)CC1 (configuration not stated) | -19.7%
CC(C)CNC(=O)N1CCC(c2noc(C3CC3)n2)C1 (configuration not stated) | i[5.79 µM]
O[C@@H]1CN(CC2CC2)CC[C@H]1N1CCN(c2ccccc2F)CC1 | -10.2%
O=C(Cn1ccn2nc(-c3ccccc3)c(CO)c2c1=O)Nc1ccc2c(c1)OCCO2 | -13.3%
Cc1cccc(NC(=O)Cn2c(=O)n(Cc3ccc(C(=O)NCc4ccc5c(c4)OCO5)cc3)c(=O)c3ccccc32)c1 | 3.98µM*
CCC1Oc2ccc(NC(=O)c3cccs3)cc2CN(Cc2ccc(OC)cc2)C1=O (configuration not stated) | i
O=C1N(CCc2ccccc2)c2ccccc2C12CCN(CC1CC1)C2 (configuration not stated) | 5.01µM*!
COc1ccc(C(=O)N2CCn3c(nnc3-c3ccccc3)C2)cc1 | i
CCc1noc(-c2cn(C3CCN(C(=O)c4cccc(C)c4)CC3)nn2)n1 | -0.8%
O=C(NCc1nnnn1-c1ccccc1)C1CC2(CCNCC2)CN1 (configuration not stated) | 0.4%
COc1ccc(/C=C/C(=O)Nc2ccc3nc4c(c(Nc5ccccc5OC)c3c2)CCCC4)cc1 | 1.26µM*
OC1(c2csc(CN3CCc4ccccc4C3)n2)CCN(C2CCC2)CC1 | 10µM*
CN1C(=O)C2(CCN(Cc3ccc(F)cc3)C2)c2ccccc21 (configuration not stated) | 12.6µM*
Cc1nnnn1CC(=O)Nc1nn(Cc2ccccc2)c2cccc(OC(C)C)c12 | i
SMILES | Pf Dd2 growth
COc1ccc(-c2cc(N3CCC(NC(=O)c4ccc(F)cc4F)C3)n[nH]2)cc1 (configuration not stated) | -4.8%
O=C1CCN(C(=O)c2ccccc2)CCCC(C(=O)NCCCN2CCCC2)CCN1 (configuration not stated) | 21.1%
Cc1ccc(CNC(=O)c2cc3cn(C(C)C)cc3s2)cc1 | -10.6%
COc1cccc(NC(=O)CCC2CCN(C(=O)C(C)n3cncn3)CC2)c1 (configuration not stated) | -11.1%
COc1cc2c(=O)c(C(=O)c3ccc(C)c(C)c3)cn(Cc3ccccc3)c2cc1OC | 12.6µM*
O=C1CC(c2ccccc2)N(Cc2ccncc2)CCCN(CC2CCCCC2)CCN1 (configuration not stated) | 3.16µM*
COc1ccc(CN2CC(Oc3ccc(F)cc3C)C2)cc1 | 11.2µM*
COCCN(CCOC)CC[C@@H]1CC[C@H](O)[C@@H](C(=O)Nc2ccccc2)O1 | 15.8µM*
CCN(CC)C(=O)N1CCC(Oc2ccc(-c3noc(COC)n3)cc2)C1 (configuration not stated) | 12.9%[5.79 µM]
CC(=O)Nc1ccc(CC(=O)N2CCc3c(nc4cc(-c5ccccc5)[nH]n4c3=O)C2)cc1 | -8.3%
O=C(Nc1ccc(Cl)cc1Cl)c1cccn2cncc12 | 12.6µM*
COCCCN1CC2(CCN(C(=O)c3nn(C)c4ccccc34)CC2)CC1=O | 0.3%
COc1ccc(-c2nc(C)nc3c2CN([S+](=O)([O-])c2cccc(OC)c2)CC3)cc1 | -6.6%
COc1ccc(OC2CN(C(=O)c3ccc(OC)cc3)C2)cc1 | -1.6%
Cc1ccc(-n2c(C3CCN(C(=O)c4cccc(F)c4)CC3)n[nH]c2=O)cc1 | -13.2%
O=C(c1ccccn1)N1CCN(C(=O)c2nnn3c2COC(c2ccc(Cl)cc2)C3)CC1 (configuration not stated) | i
COc1ccc(CNC(=O)CC[C@]23CC[C@](C)(O)C[C@H]2C(C)(C)C[C@@H]3NCc2ccccn2)cc1 | 7.94µM*
CCCS(=O)(=O)c1ncc(Cl)c(C(=O)N(Cc2ccccc2)Cc2ccco2)n1 | 7.8%
CN1C(=O)COC[C@@H]1[C@H](O)c1ccc(NC(=O)c2ccc(C#N)cc2)cc1 | i
O=C(c1ccc(C(F)(F)F)cc1)N1CCC(N2CCNC2=O)CC1 | 8.5%
N#Cc1ccccc1S(=O)(=O)N[C@H]1CO[C@H]2[C@@H]1OC[C@H]2OC(=O)Nc1cccc(C(F)(F)F)c1 | -9.9%
COc1cc2[nH]c(=O)n(Cc3ccc(C(=O)N4CCN(c5ccc(Cl)cc5)CC4)cc3)c(=O)c2cc1OC | -4.1%
Cc1ccc(C(=O)N2CCC(c3nn(Cc4ccccc4)c(=O)[nH]3)CC2)cc1 | -7.6%
CC(C)NC(=O)NCC1CCCN(Cc2ccc3c(c2)OCCO3)C1 (configuration not stated) | -10.0%
Cn1cnnc1CC1CCCN(C(=O)c2ccco2)C1 (configuration not stated) | 5.3%
SMILES | Pf Dd2 growth
COCCNC(=O)C(=O)NCC(c1cccnc1)N1CCN(c2ccccc2F)CC1 (configuration not stated) | 54.9%[0.594 µM]
COc1ccc(-c2nc(C3CC3)nc3c2CCN(Cc2ccc(NC(C)=O)cc2)CC3)cc1 | 8.91µM*
COc1ccc(-c2nc3c(c(=O)[nH]2)CCN(C(=O)COc2ccc(F)c(F)c2)C3)cc1 | 1.0%
CCOC(=O)c1ccc(N2C(=O)c3[nH]nc(-c4ccccc4)c3C2c2ccc(CC)cc2)cc1 (configuration not stated) | 10µM*
CCOc1cccc(-c2nc(C(=O)Nc3ccc(OC)cc3)cs2)c1 | 24.3%
COc1ccc(NC(=O)Nc2cccn3nc(C(C)C)nc23)cc1 | -23.2%
CCOCCOC1CCN(C(=O)c2ccco2)CC1 | 15.4%
COc1cc(CNC(=O)CC2CCOCC2)cc(OC)c1 | -17.8%
O=C(O)CCC(=O)N1C[C@@H]2C[C@H]1C(=O)N(Cc1ccc(OC(F)(F)F)cc1)c1ccccc1O2 | -17.0%
CCOc1cc(CN(C)C(=O)CC2C(=O)NCCN2Cc2ccccc2)ccc1OC (configuration not stated) | -14.6%
Cc1cc(C)n2nc(-c3ccc(Cl)cc3)nc2n1 | i
CN1CCc2nc(N3CCN(CC4CCCCC4)CC3)sc2C1 | -18.6%
O=C(Nc1ccc(Oc2ccccc2)cc1)N[C@H]1CO[C@H]2[C@@H]1OC[C@@H]2n1cc(-c2ccccn2)nn1 | -21.9%
COc1ccc(N2Cc3c(NCCCc4ccccc4)ncnc3N(C)CC2=O)cc1 | -29.3%
